Assay results as given in the supplement of paper PMC4022240.
± gives the standard deviation.

Columns and labels:
Experiment in all cases: peptide microarray binding signal (635 nm), min-max normalized on array (fraction of array maximum); higher = stronger binding
Settings in all cases: peptide region: H3 112-124
[1] = target: T1, HaloTag-ATRX ADD domain (163-292)
T1 chain: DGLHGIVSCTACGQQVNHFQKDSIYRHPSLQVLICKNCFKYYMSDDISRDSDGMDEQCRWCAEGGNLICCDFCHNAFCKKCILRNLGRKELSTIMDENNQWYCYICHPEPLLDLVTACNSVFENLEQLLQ
Procedure, shortened: (§1)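 Binding signal is the mean intensity of triplicate spots, min-max scaled within each library. Histone 13-mer peptide–cellulose conjugates were spotted in triplicate on nitrocellulose with a Cy3 tracer and blocked overnight at 4°C. Probing lasted 1 h at 4°C, either with biotin-labelled HaloTag reader fusions (10 nM to 1 μM) and streptavidin-Alexa Fluor 647 or with rabbit histone antibodies (1:10,000 to 1:2,000) and anti-rabbit Alexa 647. An Axon GenePix 4000B read signal at 635 nm and misprints at 532 nm.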

[2] = target: HaloTag-ING2 PHD (mouse Ing2 200-280)
Procedure, shortened: as §1

[3] = target: anti-H3K4me3 antibody ab8580
Procedure, shortened: as §1

[4] = target: anti-H3K9me3 antibody ab8898
Procedure, shortened: as §1

[5] = peptide modifications: H3R116me2s, binder concentration: 1:2,000 dilution
[6] = peptide modifications: H3R116me2s, binder concentration: 1:10,000 dilution
[7] = peptide modifications: H3R116cit, binder concentration: 1:2,000 dilution
[8] = peptide modifications: H3R116cit, binder concentration: 1:10,000 dilution
[9] = peptide modifications: H3K122me2, binder concentration: 1:2,000 dilution
[10] = peptide modifications: H3K122me2, binder concentration: 1:10,000 dilution
[11] = peptide modifications: H3K122me1, binder concentration: 1:2,000 dilution
[12] = peptide modifications: H3K122me1, binder concentration: 1:10,000 dilution
[13] = peptide modifications: H3K115me3, binder concentration: 1:2,000 dilution
[14] = peptide modifications: H3K115me3, binder concentration: 1:10,000 dilution

B1: H3 112-124 I H A K Rme2s V T I M P K D I (peptide)
chain: IHAKRVTIMPKDI
[1]; peptide modifications: H3R116me2s, binder concentration: 50 nM
  peptide microarray binding signal: 0.00574 ± 0.00016
[1]; peptide modifications: H3R116me2s, binder concentration: 500 nM
  peptide microarray binding signal: 0.0129 ± 0.00072
[2]; peptide modifications: H3R116me2s, binder concentration: 10 nM
  peptide microarray binding signal: 0.00645 ± 0.00026
[2]; peptide modifications: H3R116me2s, binder concentration: 100 nM
  peptide microarray binding signal: 0.014 ± 0.00075
[3]; [5]
  peptide microarray binding signal: 0.00215 ± 0.00015
[3]; [6]
  peptide microarray binding signal: 0.00285 ± 0.00021
[4]; [5]
  peptide microarray binding signal: 0.00341 ± 0.00018
[4]; [6]
  peptide microarray binding signal: 0.002306 ± 2.1e-05

B2: H3 112-124 I H A K Rcit V T I M P K D I (peptide)
chain: IHAKRVTIMPKDI
[1]; peptide modifications: H3R116cit, binder concentration: 50 nM
  peptide microarray binding signal: 0.00583 ± 8.8e-05
[1]; peptide modifications: H3R116cit, binder concentration: 500 nM
  peptide microarray binding signal: 0.0207 ± 0.0059
[2]; peptide modifications: H3R116cit, binder concentration: 10 nM
  peptide microarray binding signal: 0.00895 ± 0.0012
[2]; peptide modifications: H3R116cit, binder concentration: 100 nM
  peptide microarray binding signal: 0.00992 ± 0.0023
[3]; [7]
  peptide microarray binding signal: 0.00451 ± 0.0016
[3]; [8]
  peptide microarray binding signal: 0.00359 ± 0.00055
[4]; [7]
  peptide microarray binding signal: 0.00177 ± 0.00034
[4]; [8]
  peptide microarray binding signal: 0.00179 ± 8.5e-05

B3: H3 112-124 I H A K R V T I M P Kme2 D I (peptide)
chain: IHAKRVTIMPKDI
[1]; peptide modifications: H3K122me2, binder concentration: 50 nM
  peptide microarray binding signal: 0.0047 ± 8.8e-05
[1]; peptide modifications: H3K122me2, binder concentration: 500 nM
  peptide microarray binding signal: 0.0148 ± 0.00039
[2]; peptide modifications: H3K122me2, binder concentration: 10 nM
  peptide microarray binding signal: 0.00567 ± 0.00021
[2]; peptide modifications: H3K122me2, binder concentration: 100 nM
  peptide microarray binding signal: 0.0168 ± 0.0034
[3]; [9]
  peptide microarray binding signal: 0.000906 ± 6e-05
[3]; [10]
  peptide microarray binding signal: 0.000799 ± 8.3e-06
[4]; [9]
  peptide microarray binding signal: 0.00287 ± 0.00058
[4]; [10]
  peptide microarray binding signal: 0.00121 ± 2.4e-05

B4: H3 112-124 I H A K R V T I M P Kme D I (peptide)
chain: IHAKRVTIMPKDI
[1]; peptide modifications: H3K122me1, binder concentration: 50 nM
  peptide microarray binding signal: 0.00429 ± 0.00037
[1]; peptide modifications: H3K122me1, binder concentration: 500 nM
  peptide microarray binding signal: 0.0122 ± 0.0011
[2]; peptide modifications: H3K122me1, binder concentration: 10 nM
  peptide microarray binding signal: 0.0077 ± 0.0008
[2]; peptide modifications: H3K122me1, binder concentration: 100 nM
  peptide microarray binding signal: 0.00602 ± 0.00041
[3]; [11]
  peptide microarray binding signal: 0.00168 ± 0.00019
[3]; [12]
  peptide microarray binding signal: 0.00348 ± 0.0013
[4]; [11]
  peptide microarray binding signal: 0.00251 ± 0.00011
[4]; [12]
  peptide microarray binding signal: 0.00144 ± 5.1e-05

B5: H3 112-124 I H A Kme3 R V T I M P K D I (peptide)
chain: IHAKRVTIMPKDI
[1]; peptide modifications: H3K115me3, binder concentration: 50 nM
  peptide microarray binding signal: 0.00549 ± 0.00022
[1]; peptide modifications: H3K115me3, binder concentration: 500 nM
  peptide microarray binding signal: 0.0171 ± 0.00049
[2]; peptide modifications: H3K115me3, binder concentration: 10 nM
  peptide microarray binding signal: 0.026 ± 0.0073
[2]; peptide modifications: H3K115me3, binder concentration: 100 nM
  peptide microarray binding signal: 0.00872 ± 0.00066
[3]; [13]
  peptide microarray binding signal: 0.0334 ± 0.0055
[3]; [14]
  peptide microarray binding signal: 0.0596 ± 0.027
[4]; [13]
  peptide microarray binding signal: 0.0319 ± 0.041
[4]; [14]
  peptide microarray binding signal: 0.0536 ± 0.0037
